Results as given in ChEMBL document CHEMBL3988442, “University of Dundee, Small-Polar-MMV Screening Library” (2021).
About 440 (0.52%) of roughly 85,000 compounds showed an effect of 50% or more. Many of the other results were omitted from the sample, so strong results are more common in it than they were.

Experiment: In vitro enzyme assay to detect hydrolysis of chlorophenol red-beta-D-[…] directly proportional to the number of Toxoplasma stably expressing beta-galactosidase
Format: functional, organism-based, Toxoplasma gondii
Parameters: scale not given: in the data most compounds retested in dose-response had high values

Compound	Percent Effect (50 µM) [%]	Percent Effect (10 µM) [%]
CC(OCCCNC(=O)c1cccnc1O)c1ccccc1 (stereo not given)		39.02
CC(C)COCCC(=O)Nc1c(-c2ccc(F)cc2)ncn1C		2.891
Cn1nccc1C(=O)NC1CCc2ccccc2OC1 (stereo not given)	1.645	
NC1CCN(CC2CC2)CC1	2.288	
CNCC(=O)Nc1cc(Cl)ccc1OC	-3.261	
CC1CCN(CC(N)=O)CC1	-12.83	
Cc1ccc([C@]2(O)CC[C@H]3CN(Cc4cccc(F)c4F)C[C@H]32)nc1.O=C(O)CC(O)(CC(=O)O)C(=O)O		-4.995
CC(c1cccnc1)N(C)C(=O)c1ccccc1C#N (stereo not given)	-2.098	
NC(=O)c1cncc(-c2ccc(F)cc2Cl)c1	3.051	
Cc1ccc(-c2cc(C(=O)NCCN3CCOCC3)n[nH]2)s1		27.02
O=C(CN1CCN(C(=O)c2sccc2C2CC2)CC1)NC1CC1		2.485
CC(=O)Nc1ncc(S(=O)(=O)N2CCCC(C)C2)s1 (stereo not given)		-8.14
N#CCCCn1ccccc1=O	-0.4771	
Nc1nnc(SCc2ccc(Cl)s2)[nH]1	56.64	
CSc1ccccc1NCC(=O)NC1CC1	51.75	
CCOCCNc1nc(-c2ccncc2)nc2c1CCNCC2		-6.442
NCCC1CCN(C(=O)Nc2cc(F)cc(F)c2)CC1	-1.616	
CNS(=O)(=O)c1ccc(C(=O)NCC(C)(C)N(C)C)o1	-2.111	
OC(c1ccccc1)C1CCNCC1 (stereo not given)	-7.409	
Cl.NCCC(=O)Nc1ccc(-c2ccccc2)cc1		10.41
CCOCCCNc1cc(C)nn2cnnc12		66.33
COC(=O)Nc1nc2c(s1)CN(C(=O)NCc1cccs1)CC2		1.645
COCC(C)(O)C(F)(F)F (stereo not given)	7.186	
CNC(=O)Cc1noc(CCc2cccc(F)c2)n1	-4.248	

Compound	Percent Effect (50 µM) [%]	Percent Effect (10 µM) [%]
CCNC(=O)CNc1noc(C(C)(C)C)n1	-18.17	
N#CCC1COc2ccccc2O1 (stereo not given)	-13.18	
CCN1C[C@H](NC(=O)c2cccn2C(C)C)[C@@H](OC)C1	-5.083	
CN(CCC(N)=O)Cc1ccc(Cl)s1	-3.537	
CCOCC(C)OC(=O)c1ccnn1C (stereo not given)	57.1	
CCCn1nc2c(cc1=O)CN(c1ncnc3sccc13)CC2		8.636
C[C@@H]1CN(C2CCN(c3ccccc3F)CC2)C[C@]1(C)O		12.36
Cc1ccc(CN(CCCn2ccnc2)Cc2c(F)cccc2F)s1.O=C(O)CC(O)(CC(=O)O)C(=O)O		36.95
COc1ccc(C(=O)CNC(=O)c2nc(Cl)sc2C(C)C)cc1		18.25
CC(C)OCc1nc(C(C)N)no1 (stereo not given)	-1.581	
O=C(NCC(F)(F)F)c1ccccc1NCCCO	5.629	
CCC(=O)NC1CCCc2nc(N(C)C)ncc21 (stereo not given)	69.08	
CS(=O)(=O)c1ccc(-c2cc(O)cc(CCC3CCCCN3)c2)cc1 (stereo not given)		50.66
CC(C(=O)Nc1sccc1C(N)=O)N(C)CCOc1ccccc1 (stereo not given)		66.89
CCn1ccnc1C1CCCN(CCC(N)=O)C1 (stereo not given)	24	
CC(Cc1ccco1)NS(=O)(=O)N1CCCCC1 (stereo not given)		0.1189
COc1ccccc1CC1CCCN(C(=O)c2nccnc2N)C1 (stereo not given)		-6.18
Cc1c(S(=O)(=O)N2CCC(N)CC2)cnn1C	-0.6017	
COc1cc2cc(C(=O)N[C@@H](C)C(=O)O)n(C)c2c(OC)c1OC		-3.586
Cc1nc2c(c(NCc3ccc(N)nc3)n1)CCCC2	50.4	
CCCNC(=O)CCn1nc(C)cc1C	59.42	
COC1CNc2ccccc2C1 (stereo not given)	-15.01	
O=C1c2ccc(F)cc2C(=O)N1Cc1nnsc1Cl	52.75	
CC(NC(=O)c1ccncc1F)C(C)(C)CN(C)C (stereo not given)	-0.7264	

Compound	Percent Effect (50 µM) [%]	Percent Effect (10 µM) [%]
COC1CCN(C(=O)c2cccc(F)c2C)C1 (stereo not given)	32.95	
Cc1cnn(-c2cncc(C(N)=O)c2)c1		0.2718
Cc1ncc(CN2CCCC2)c2cc(C(=O)c3ccc(Br)cc3)oc12.Cl		24.27
CCOc1ncccc1C(=O)NCC1CCCN1CC (stereo not given)	-0.459	
Cc1ccc(CC(=O)Nc2cc(C(C)C)n[nH]2)cn1		86.76
COc1c(C(=O)NCC2CCCO2)nnn1Cc1ccccc1 (stereo not given)		62.42
O=C(NCc1ccc2c(c1)OCO2)Nc1nccs1	-9.702	
Cn1cccc1CNCC1CCCn2cc(C(C)(C)C)nc21 (stereo not given)		2.504
NCc1ccc(N2CCS(=O)(=O)CC2)cc1	2.889	
CS(=O)(=O)CCN1CCC(C(N)=O)CC1	50.58	
Cc1[nH]/c(=N\C(=O)c2csc(NC3CC3)n2)sc1C		-0.3064
O=C(c1ccc2c(c1)OCCCO2)N1CCCC(n2ccnc2)C1 (stereo not given)		-11.97
Cc1n[nH]c(C)c1S(=O)(=O)N1CCC(N)CC1	2.469	
Cn1cc(NC(=O)CCc2ccccn2)cn1	-11.54	
CC(=O)Nc1cccc([C@H]2C[C@@H](NC(C)=O)CCO2)c1		-4.369
CCOc1cccc(OCCNCCN)c1	3.655	
COc1ccc(C(=O)Nc2c(C(=O)N(C)C)nn(C)c2C)cc1		52.86
CN(C)c1ccc(NC(=O)N2CCSCC2)cn1	-21.27	
Cc1ccc(C(=O)NC2CCN(C(C)C)CC2)o1	-16.97	
Cc1cc(CNC(=O)CCCN2CCCCC2)ccn1	-5.389	
Cc1nn(C)c(C)c1CN(C)C(=O)c1cc(C(F)(F)F)n(C)n1		12.73
Cc1cc(CN2CCC3(CC2)COC(COc2ccccn2)C3)no1 (stereo not given)		96.36
COC(=O)c1ccc(NC(C)=O)cc1	6.6	
CC(C1CCN(Cc2c[nH]cn2)CC1)N1CCCC1 (stereo not given)	21.18	

Compound	Percent Effect (50 µM) [%]	Percent Effect (10 µM) [%]
CS(=O)(=O)NCC(=O)NCc1cnn2ccccc12	-11.78	
Cc1cnc(CN2CC3(CCOC3)CCC2=O)cn1 (stereo not given)	-2.648	
Cc1cnccc1NCCNC(=O)Cc1ccccn1	-14.36	
CCC(C)N(CC(=O)OC)Cc1nccn1C (stereo not given)	1.211	
CCC(C)C(=O)NCCCn1nc(C)cc1C (stereo not given)		6.68
CC(C(=O)N1CCOCC1)N1CCC(CO)CC1 (stereo not given)	-3.94	
Cc1cc(NC(=O)C(C)N(C)Cc2cc(C)on2)on1 (stereo not given)	5.589	
OCCNc1nccc(-c2c[nH]nc2-c2cccnc2)n1		-8.104
CNC(=O)CN(C)C(=O)CCc1ccc(Br)cc1F	0.9597	
Cc1ccc(F)cc1S(=O)(=O)N1C[C@H](C2CC2)[C@@H](N)C1	98.86	
Cc1cccnc1[C@]1(O)CC[C@H]2CN(Cc3cccc(Cl)c3Cl)C[C@H]21.O=C(O)CC(O)(CC(=O)O)C(=O)O		10.13
NC(=O)N1CCCCCC1C1CCNCC1 (stereo not given)	99.53	
NCCc1n[nH]c(=O)n1-c1ccc2c(c1)OCO2	-0.07643	
Cc1cccc(-n2nnnc2C(C)(C)N2CCCC2)c1	-9.882	
Cc1nn(-c2ccc(F)cc2)cc1CN	-3.262	
CCC(C)(O)CCN (stereo not given)	17.18	
O=C(CCC1CCCCC1)N1CC[S+]([O-])CC1	-3.074	
CCn1c(SCC(N)=O)nnc1C(C)NC(=O)c1ccc(Cl)cc1 (stereo not given)		74.14
Cc1c(S(=O)(=O)N2CCOCC2)cc2c(C)cc(=O)n3c2c1CCC3		70.37
CCNc1ncc2c(n1)CN(c1ccc(Cl)cc1)C2=O		65.79
O=C(COc1ccc(F)cc1)Nc1ccon1	-3.156	
O=C(Nc1ccncc1)NC1CCN(c2ccccc2OC(F)F)C1 (stereo not given)		74.41
CNC(=O)[C@@H]1CCCN1	-5.087	
Cc1cnc(N)nc1NCC(O)CN1CCCCC1 (stereo not given)	10.92	

Compound	Percent Effect (50 µM) [%]	Percent Effect (10 µM) [%]
O=c1[nH]cccc1-c1nccc(C2(c3ccccc3Cl)CCNCC2)n1		22.57
Cc1cc(NCCO)nc(N2CCC(Cc3ccccc3)CC2)c1C#N.O=C(O)C(=O)O		62.98
Cc1c(Cl)c(C(=O)N2CCCCC2)nn1C	24.41	
CN(Cc1noc(C2CC2)n1)C1CCN(Cc2ccc(F)c(F)c2)C1 (stereo not given)		1.098
OCC1COCCN(Cc2ccc(C(F)(F)F)nc2)C1 (stereo not given)	17.84	
CC(C)CC1NCCCNC1=O (stereo not given)	0.1576	
Cc1nc(N2CCN(C(=O)c3ccccn3)CC2)c2c(n1)c(C)nn2C		25.12
CCOC(=O)CNC(=O)NCCc1ccc(OC)cc1	-17.09	
CCC(C)CS(=O)(=O)Nc1ccc(F)c(C(N)=O)c1 (stereo not given)	12.83	
CCc1ccc(CN2CCOCC(CO)C2)nc1 (stereo not given)	13.26	
O=C(CC1CCCC1)NCCc1noc(CO)n1	66.39	
NCCN1CCC(C(N)=O)CC1	44.2	
CCN(CCNS(=O)(=O)C1CCOCC1)C(=O)OC(C)(C)C		6.938
Cc1nc(C)c(CNC(=O)c2ccnnc2)s1	-0.5239	
Cc1ccccc1-c1nnn(CC(O)CC(F)(F)F)n1 (stereo not given)	-8.034	
CCn1nc2c(cc1=O)CN(c1ncnc3sccc13)CC2		58.75
O=C1CN(CC(=O)N2CCc3sccc3C2)CCN1	8.555	
CCCOc1ccccc1CCCNc1ncnc2oc(C)nc12		12.3
Cc1ccc2c(c1)C(=O)CCCS2(=O)=O	-6.954	
CN(Cc1ccc(F)c(F)c1)C(=O)C1CCOCC1	0.4539	
Cc1ccc(F)c(S(=O)(=O)N2C[C@H](C3CC3)[C@@H](N)C2)c1	7.08	
CCn1cc(NC(=O)c2cc(C)nc(N3CCOCC3)n2)cn1		48.82
CCCc1nc(C(=O)NCCc2cccnc2)cs1	-0.1814	
Cn1cc(C(=O)NC2CC(C)(C)OC2(C)C)cn1 (stereo not given)	6.396	
